Among the data in PubChem BioAssay AID720628 (The Scripps Research Institute Molecular Screening Center, 2013) are inhibition values, retold here.

SMILES strings stand for the structures. This is one part of the list. Activity calls are given as the source filed them.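 Rule for the calls: active = inhibition above the campaign cutoff, the mean of compounds within control limits plus 3 SD (cut at about 14% in these data); inactive = the rest.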

Fibrinogen beta chain (Homo sapiens), sequence (P02675 whole entry, looked up): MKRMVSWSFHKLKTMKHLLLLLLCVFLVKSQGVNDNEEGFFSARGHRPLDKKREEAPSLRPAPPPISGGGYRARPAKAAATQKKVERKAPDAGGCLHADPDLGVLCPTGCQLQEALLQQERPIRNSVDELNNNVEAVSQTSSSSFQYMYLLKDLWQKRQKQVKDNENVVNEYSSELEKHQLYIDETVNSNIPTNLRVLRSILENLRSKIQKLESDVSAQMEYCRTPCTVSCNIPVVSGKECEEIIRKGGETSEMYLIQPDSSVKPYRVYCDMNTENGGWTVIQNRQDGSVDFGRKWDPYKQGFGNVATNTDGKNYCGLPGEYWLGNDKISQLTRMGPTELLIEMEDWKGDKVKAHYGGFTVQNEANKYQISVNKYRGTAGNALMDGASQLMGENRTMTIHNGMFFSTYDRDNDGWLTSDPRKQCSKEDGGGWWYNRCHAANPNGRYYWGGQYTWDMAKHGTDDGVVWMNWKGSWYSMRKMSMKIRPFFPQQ

The test concerns the target Fibrinogen beta chain (Homo sapiens) (UniProt P02675). As to the kind of experiment: Tn7 displacement from DD(E) complex – biochemical, fluorescence polarization, human fibrin, Tn7 probe, confirmation (AID 720628).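 Note: 100% = median FP of high control wells holding Aha-Tn7 inhibitor peptide; displacers lower polarization since freed probe rises.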 Particulars: FP displacement of TRITC-Tn7 peptide from DD(E); at 8.3 µM; active compounds read high; 0% set at plate's compound-well median.
Consider `O=C(/C=C/c1ccccc1[N+](=O)[O-])NCC1CCCO1` (centres undefined), for which the inhibition (usually the relative decrease from the control value, in per cent) was 9.76% (inactive).

Take `COc1ccc(S(=O)(=O)c2c[nH]c(=S)[nH]c2=O)cc1Cl`: the inhibition was -1.93% (inactive).

Turning to `O=C(CSc1nnc(-c2ccccn2)n1-c1ccc(Cl)cc1)Nc1ccccc1-c1ccccc1`, the inhibition was 2.95% (inactive).

For the molecule `O=C(COC(=O)/C=C/c1ccc(OC(F)F)cc1)NC1CCCCC1`, the inhibition was 6.98% (inactive).

Regarding `Cc1nnc2n1N=C(c1ccc3c(c1)NC(=O)CO3)CS2`, the inhibition is -7.07% (inactive).

On to `CCOc1ccc(Nc2oc(Cc3ccccc3)nc2C#N)cc1`, for which the inhibition was -1.34% (inactive).

Consider `COc1cccc(N2CC(NS(=O)(=O)c3cccs3)CC2=O)c1` (centres undefined), for which the inhibition is 0.77% (inactive).

Consider `Cc1nn(C)cc1N1C(=O)c2cccc3c(N)ccc(c23)C1=O`, for which the inhibition is 12.5% (inactive).

As to `COc1cc(C(=S)N2CCOCC2)ccc1O`, the inhibition was 8.15% (inactive).

For `OC(c1ccccc1)c1nc(-c2cnc3ccccc3c2)cs1` (centres undefined), the inhibition is 7.29% (inactive).

As for `O=C(Nc1ccon1)c1sc2ccccc2c1Cl`, the inhibition is 6.87% (inactive).

Regarding `Oc1ccc2ccc3cccc[n+]3c2c1`, the inhibition was 20.3% (active).

Take `Cn1c(CC(=O)NNC(=O)c2ccccc2F)nc2ccccc21`: the inhibition was 4.13% (inactive).

On to `O=C(NCc1ccccc1)c1cccc(NC(=O)C2CCCCC2)c1`, for which the inhibition is 4.29% (inactive).

In the case of `CC(C)(C)c1cc(CN2CCN(CCC#N)CC2)cc(C(C)(C)C)c1O`, the inhibition was 3.96% (inactive).

In the case of `c1cc(-c2nn[nH]n2)ccc1CN1CCCCC1`, the inhibition is -9.45% (inactive).

Consider `Cc1cc2nc3c(=O)n(Cc4ccccc4)c(=O)[nH]c3nc2cc1N`, for which the inhibition is -4.02% (inactive).

As for `Cc1cc2nc3c(=O)[nH]c(=O)nc-3n(C[C@H](O)[C@H](O)[C@H](O)CO)c2cc1C`, the inhibition is 53.3% (active).

As to `COc1ccc(N=Nc2c(-c3ccc(OC)cc3)[nH]oc2=O)cc1`, the inhibition is -2.03% (inactive).

As to `C#CCNc1ccc(C(=O)OCC)cc1`, the inhibition is 19.9% (active).

On to `CN1c2ccc(C=O)c3c(C=O)ccc(c23)N(C)C1(C)C`, for which the inhibition is 1.94% (inactive).

As for `O=C(COC(=O)c1ccc([N+](=O)[O-])cc1Cl)NC(=O)c1ccccc1`, the inhibition was 2.79% (inactive).

`CN1C(=O)c2cccc3c(N)ccc(c23)C1=O`: the inhibition is 30.8% (active).

Turning to `COc1ccc(-c2nc(CCNC(=O)c3ccc(Br)o3)cs2)cc1`, the inhibition is 1.25% (inactive).
